From PubChem BioAssay
Bead autofluor: flagged as autofluorescent in microsphere protease counterscreen; compound autofluorescence counterscreen, microsphere flow cytometry; stronger effect = higher value; fluorescence intensity (concentration not given with the values); actives 3.1% (n = 360,000); AID 624483; in the data active means fluorescence intensity above about 16000; inconclusive means no clear call, values can overlap the other calls
BoNT-F LC inh: BoNT/F light chain protease inhibitors, primary screen, biochemical, flow cytometry, MLPCN library | Botulinum neurotoxin type F light chain protease (Clostridium botulinum) | Multiplex microsphere protease cleavage assay | inhibition, % at 10 µM | actives 0.22% (n = 360,000) | AID 588497, 2011; in the data active means inhibition above about 35%, passing the limit was not always enough; inconclusive means no clear call, values can overlap the other calls
BoNT-A LC inh2: BoNT/A light chain protease inhibitors, primary screen, biochemical, flow cytometry, MLPCN library; inhibition, % at 10 µM; multiplex microsphere protease substrate cleavage; Botulinum neurotoxin type A light chain protease (Clostridium botulinum A str. ATCC 3502); actives 0.17% (n = 360,000); AID 588499, 2011
Anthrax LF inh2: Bacillus anthracis LF protease inhibitors, primary screen, biochemical, multiplex microsphere, MLPCN library; Lethal factor (Bacillus anthracis), P15917; multiplex microsphere protease cleavage assay; inhibition, % at 10 µM; actives 0.12% (n = 360,000); AID 588501, 2011
Large screens that a line does not name were inactive. Hits are enriched below; roughly 3.5% of the tested compounds scored in any of these assays. Unless noted, no stated cut-off is given here; in the data, active means inhibition above about 30%; inconclusive means no clear call, values can overlap the other calls; inactive means below that.

CCOc1ccccc1C(=O)NCC(=O)N(C)Cc1cccnc1	none
Fc1cccc(Cc2c(-c3cccc(Cl)c3)nc3c(Cl)cc(C(F)(F)F)cn23)c1	none
Cc1ccc(S(=O)(=O)N(CC(O)CN2CCCCC2)c2ccccc2)cc1 (stereo not drawn)	none
Cc1ccccc1NC(=O)C(=O)c1cn(C)c2ccccc12	none
S=c1[nH]nc(C2CCCCC2)n1/N=C/c1ccncc1	none
COc1ccccc1NC(=O)CN1CCN(CC(=O)Nc2ccc(OCc3ccccc3)cc2)CC1	none
O=S(=O)(/N=C(/c1ccccc1)N1CCCCCC1)c1ccccc1	none
CCn1c(O)c(C=Nc2ccc(N3CCOCC3)c(Br)c2)c(=O)n(CC)c1=S	Bead autofluor 19239
COc1ccc(-c2nnc(SC(C)C(=O)Nc3nccs3)n2Cc2ccccc2)cc1OC (stereo not drawn)	Bead autofluor 20588
COCCN(C(=O)c1csnn1)C(C(=O)NC1CCCCC1)c1sccc1C (stereo not drawn)	Bead autofluor 23376
O=c1oc2ccccc2cc1-c1nc2c(s1)CCc1ccccc1-2	BoNT-A LC inh2 64.2
Cc1ccc(-n2c(SCC(=O)Nc3ccc(C(=O)O)cc3)nnc2-c2ccncc2)cc1	none
Cc1cc(C)cc(CC2CC(=O)N(c3cc(C)on3)C2=O)c1 (stereo not drawn)	Bead autofluor 19958
CCN(c1ccc(C(=O)CSc2nnc(C3CC3)n2C2CC2)cc1)S(C)(=O)=O	none
Cc1cc(C)cc(NC(=O)CN2CCN(c3ncccn3)CC2)c1	Bead autofluor 22652
N#CCC1c2ccccc2CCN1C(=O)Nc1cccc(Cl)c1 (stereo not drawn)	Bead autofluor 23621
COc1ccc(-c2nnc(SCC(=O)N3CCC(Cc4ccccc4)CC3)o2)cc1OC	Bead autofluor 22436
CCCCNC(=O)[C@H]1N2C(=O)c3c(ccc(OC)c3OC)C2SC1(C)C (stereo partly drawn)	none
COc1ccc(Cl)cc1NC(=O)C(C)N(C)Cc1cccc(Cl)c1Cl (stereo not drawn)	none
Cc1[nH]c(=O)[nH]c(=O)c1CSc1nnc([C@@H](NC(=O)OC(C)(C)C)C(C)C)o1	none
COc1ccc(OC)c(C2C(C#N)=C(N)Oc3c2c(C)nn3-c2cccc(Cl)c2)c1 (stereo not drawn)	Bead autofluor 20225, BoNT-A LC inh2 inconclusive
CN(C)C(=O)COn1c(SCC(=O)N(C)C)nc2ccccc2c1=O	Bead autofluor 20262
Cc1cccc(NC(=O)c2ccc(Cn3cc(C(F)(F)F)ccc3=O)cc2)c1	Bead autofluor 16900
Cc1ccc(C(=O)OCC(=O)Nc2c(Cl)cc(S(N)(=O)=O)cc2Cl)o1	none
COc1ccc(S(=O)(=O)N2CCN(CC(=O)NC3CC3)CC2)cc1	none
CCCCN1/C(=C/c2ccc3ccccc3[n+]2CC)Sc2ccccc21	none
Cc1ccc(-c2noc(C3CCCN(C(=O)c4c(F)cccc4F)C3)n2)cc1 (stereo not drawn)	Bead autofluor 21313
COc1cc(C2C(C#N)=C(N)Oc3c2ccc2ccccc32)ccc1OCC(=O)Nc1ccccc1C (stereo not drawn)	Bead autofluor 22354, BoNT-A LC inh2 inconclusive
Cn1c(SCC(=O)c2ccc(F)cc2)nnc1-c1cnccn1	Bead autofluor 18205
CC(C)NC(=O)CSCc1c(F)cccc1Cl	Bead autofluor 16724
CCc1nc(SCC(=O)c2ccc(Cl)s2)c2oc3ccccc3c2n1	Bead autofluor 16776
COc1cccc(/C=N/NC(=O)c2ccc(-n3cnnn3)cc2)c1	none
CCOc1ccc(C(=O)N/N=C/c2ccc(-c3ccc(S(=O)(=O)Nc4ncccn4)cc3)o2)cc1	Bead autofluor 22776
CCOC(=O)/C(C#N)=C/C=C1/C=CC=CN1C	BoNT-F LC inh 38, Anthrax LF inh2 inconclusive
CC(=O)Nc1ccc(S(=O)(=O)N(Cc2ccco2)CC2CCCO2)cc1 (stereo not drawn)	none
CCN1CCN(c2nc3ccccc3s2)CC1	Bead autofluor 20785, BoNT-A LC inh2 inconclusive
CCOc1ccc(C(=O)Nc2ccc(NC(=O)c3ccco3)c(Cl)c2)cc1Br	Bead autofluor 22914, BoNT-A LC inh2 inconclusive
S=C(NC1CCCCC1)c1ccc2c(c1)OCO2	Bead autofluor 20422
COC(=O)[C@]1(Sc2ccc(C)cc2)CC(=O)N[C@@H]1c1ccccc1	none
N#Cc1c(-n2ccnc2)cccc1-n1ccnc1	Bead autofluor 21837
COC(=O)c1ccc(CS(=O)(=O)c2ccccc2C)o1	Bead autofluor 23513, BoNT-A LC inh2 inconclusive
CC(Nn1cnnc1)c1cc(Cl)ccc1O (stereo not drawn)	none
Cc1nc(NCc2ccccc2)[nH]c(=O)c1CCC(C)C	Bead autofluor 24000
Cc1ccc(C)c(/C=C2\N=C(c3ccccc3F)OC2=O)c1	none
CCC(C)N(C(=O)Cn1nnc(-c2ccc(F)cc2)n1)C1CCS(=O)(=O)C1 (stereo not drawn)	Bead autofluor inconclusive
O=c1c2c3c(sc2n(CCN2CCCCC2)c(=O)n1Cc1ccco1)CCCCC3	Bead autofluor 27290, BoNT-A LC inh2 inconclusive
O=C(NC1CCCCC1)C(c1ccco1)N(C(=O)c1csnn1)C1CCCC1 (stereo not drawn)	Bead autofluor 22986
CCOc1cccc(-c2c(C(=O)N/N=C(\C)c3cccnc3)nnn2-c2nonc2N)c1	none
Cc1nn(C)c(C)c1C1C(C#N)=C(N)Oc2n[nH]c(C)c21 (stereo not drawn)	none
C[C@@H]1CC[C@H]2C(=O)N3[C@@H](CC[C@@H](C)[C@@H]3c3ccc(Br)cc3)C(=O)N2[C@H]1c1ccc(Br)cc1	none
Cc1cccc(NC(=O)c2ccc(-n3cccn3)c([N+](=O)[O-])c2)c1	none
COc1ccccc1-n1c([S-])c(C(=O)Nc2ccccc2C(F)(F)F)[n+]2ccc(C(=O)NCCO)cc12	BoNT-A LC inh2 36.5
CC1(C)C/C(=N\O)c2cc3c(nc2C1)CCCC3	Bead autofluor 23918
Cc1nn(-c2ccccc2[N+](=O)[O-])c(=O)c2ccccc12	none
COC(=O)[C@H]1C[C@@]2(O)CN(S(=O)(=O)c3ccc(C)cc3)C[C@@]2(OC(=O)NCc2ccco2)C[C@H]1C(=O)OC	none
COc1ccc2cc(C(c3nnnn3Cc3ccc(F)cc3)N3CCCCCC3)c(=O)[nH]c2c1 (stereo not drawn)	none
CCOc1ccc(NC(c2ccccc2)P(=O)(OC)OC)cc1 (stereo not drawn)	BoNT-F LC inh inconclusive
Cc1cc2nccc(-c3ccc(Cl)c([N+](=O)[O-])c3)n2n1	none
O=C(NCc1cccnc1)c1ccc(S(=O)(=O)N2CCCCCC2)cc1	none
C/C=C/C(=O)OCC(=O)Nc1cc([N+](=O)[O-])ccc1Cl	none
Cc1ccccc1-c1nc(CS(=O)CC(=O)NCCCN(C)c2ccccc2)c(C)o1 (stereo not drawn)	none
CSc1ccc(-c2c(C#N)c(N)nc3c2CCCC3)cc1	none
Nc1cc(Br)c(N)c(Br)c1	Bead autofluor 24247
Cc1occc1-c1nc(-c2ccncc2)no1	Bead autofluor 21018
Cc1cccc(NC(=O)c2ncn3c2C(=O)N(C)CC3)c1	none
Cc1ccnc(SCC(=O)Nc2sccc2C#N)n1	none
CCc1ccccc1-n1nnc(-c2ccccc2)n1	none
Cc1oc(-c2ccccc2Cl)nc1CSCC(=O)N1CCCC1	Bead autofluor 22629
c1csc(-c2nnc(-c3ccc(N4CCOCC4)cc3)o2)c1	Bead autofluor 20353
CCOc1ccc(C2C(C(N)=O)=C(C)Nc3ncnn32)cc1OC (stereo not drawn)	none
